Results as given in PubChem BioAssay (Tox21).
Unmarked numbers belong to inactive results. Inconclusive results are not listed. Where a call stands in place of a potency, no number is given. Active and inactive are the calls of the source. Unless noted, calls follow the shape of the dose curve; as a rule, active = well fitted curve in the direction sought with a large enough effect in the repeat runs; inconclusive = weak or mixed curves; inactive = no such curve, though single readings can be large; an effect the other way counts as inactive or inconclusive.

How the values were obtained:
[1] = qHTS assay to identify small molecule antagonists of the constitutive androstane receptor (CAR) signaling pathway - cell viability counter screen (AID 1224837); also: nearly all actives have a fitted effect of over 45% in size; also: potency is read from the fitted curve at half-maximal effect
Outline: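 Counter screen run in HepG2-CYP2B6-hCAR cells: 4 hr settle, compound titration (15 concentrations) with 50 nM CITCO, 23 hr at 37 C/5% CO2, CellTiter-Fluor fluorescence.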

[2] = molecular target: Nuclear receptor subfamily 1 group I member 3 (Homo sapiens) (UniProt Q14994); experiment: qHTS assay to identify small molecule antagonists of the constitutive androstane receptor (CAR) signaling pathway (AID 1224838);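 also: HepG2 cells stably expressing hCAR with CYP2B6 luciferase reporter stimulated by CITCO; nearly all actives have a fitted effect of over 40% in size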
Outline: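 Cell line: HepG2 double-stable for hCAR and CYP2B6-2.2kb reporter. Agonist: CITCO, 50 nM final. Compounds: 15 concentrations, 24 h, 37 C. Detection: ONE-Glo luminescence.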

[3] = molecular target: Nuclear receptor subfamily 1 group I member 3 (Homo sapiens) (UniProt Q14994); experiment: qHTS assay to identify small molecule agonists of the constitutive androstane receptor (CAR) signaling pathway (AID 1224839);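 also: HepG2 cells stably carrying human CAR and a CYP2B6 luciferase reporter; nearly all actives have a fitted effect of over 15% in size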
Outline: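 Luminescent ONE-Glo read-out after 24 hr, 37 C exposure of double-stable HepG2-CYP2B6-hCAR reporter cells to a 15-point compound series, in the presence of 0.75 uM PK11195 (final).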

[4] = qHTS assay to identify small molecule antagonists of the estrogen related receptor signaling pathway with the pleiotropic PPARgamma coactivator (PGC) from Tox21 10K library - cell viability counter screen (AID 1224840; active = well fitted cell-killing curve with a large enough effect in the repeat runs, not every such curve was filed as active; also: nearly all actives have a fitted effect of over 40% in size; also: potency is read from the fitted curve at half-maximal effect)
Outline: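 Following seeding of 2,000 PGC/ERR cells/well and 6 hours' incubation, test compounds were delivered in DMSO. The plates then sat 17.5 hours at 37 C before a fluorogenic live-cell protease reagent (CellTiter-Fluor) was read after 30 min.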

[5] = qHTS assay to identify small molecule antagonists of the estrogen related receptor signaling pathway with the pleiotropic PPARgamma coactivator (PGC) from Tox21 10K library (AID 1224841; call rule not given here; also: actives are mostly falling curves and most rising ones were filed inactive; nearly all actives have a fitted effect of over 50% in size)
Outline: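 qHTS antagonist format: PGC/ERR cells, 2k/well, compound in DMSO by pin transfer after 6 h attachment, 18 h treatment at 37 C, One-Glo luminescence read at 30 min.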

[6] = qHTS assay to identify small molecule agonists of the estrogen related receptor signaling pathway with the pleiotropic PPARgamma coactivator (PGC) from Tox21 10K library (AID 1224842); also: nearly all actives have a fitted effect of over 15% in size
Outline: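 Luminescence from One-Glo (30 min, room temperature) measured after PGC/ERR cells had 18 h at 37 C with pinned compound (23 nL in DMSO). Cells had been seeded at 2,000 per well and pre-incubated 6 h.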

[7] = molecular target: Thyrotropin receptor (Homo sapiens) (UniProt P16473); experiment: qHTS assay to identify small molecule agonists of the thyroid stimulating hormone receptor (TSHR) signaling pathway (AID 1224843; calls by dose curve; also: nearly all actives have a fitted effect of over 45% in size)
Outline: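 Screening of the Tox21 10K collection used HEK293 cells engineered with TSHR at 800 cells per well. After a 30-min room-temperature compound exposure, HTRF cAMP reagents were added and fluorescence recorded 1 h later.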

[8] = qHTS assay to identify small molecule agonists of H2AX (AID 1224845; active = well fitted activation curve with a large enough effect in the signal ratio in the repeat runs, not every such curve was filed as active; the % refers to the signal ratio)
Outline: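 Phospho-H2AX Ser139 measured by HTRF (ex 320 nm; em 665 and 620 nm) after 24 hr antibody incubation. Compounds, 15 concentrations, 0.76% DMSO, were applied to CHO-K1 cells for 3hr at 37C before lysis.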

[9] = qHTS assay to identify small molecule agonists of the hypoxia (HIF-1) signaling pathway (AID 1224846; active = well fitted activation curve with a large enough effect in the signal ratio in the repeat runs, not every such curve was filed as active; the % refers to the signal ratio)
Outline: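 A low-serum medium (0.5% dialyzed FBS) holding 2,000 HRE-bla ME-180 cells per well is preincubated for 5 hrs, dosed with compounds by pintool, and kept a further 17 hrs at 37C, 5% CO2 before CCF4-AM FRET detection of beta-lactamase.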

[10] = qHTS assay to identify small molecule agonists of H2AX - cell viability counter screen (AID 1224847; calls by dose curve;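 also: wild-type CHO-K1 cells; top concentration of the series differs between compounds; nearly all actives have a fitted effect of over 30% in size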)
Outline: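 Counter-screen for viability: CellTiter-Glo ATP luminescence read after 3 h compound treatment (15-point titration, 0.76% DMSO final) of CHO-K1 cells at 37C, with 30 min room-temperature reagent incubation.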

[11] = qHTS assay to identify small molecule antagonists of the estrogen related receptor (ERR) signaling pathway from Tox21 library (AID 1224848); also: nearly all actives have a fitted effect of over 50% in size
Outline: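 Antagonist-mode screen of the Tox21 10K library in an NTP-provided ERR reporter cell line; 18 h compound exposure at 37 C, luminescence measured with ONE-Glo.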

[12] = qHTS assay to identify small molecule agonists of the estrogen related receptor (ERR) signaling pathway from Tox21 library (AID 1224849; calls by dose curve; also: nearly all actives have a fitted effect of over 15% in size); conditions: ERR reporter cell line, ONE-Glo luciferase, 18 h; at 92.4 µM (top of the series)
Outline: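 Screening used an NTP-provided ERR luciferase cell line. Compounds in DMSO were added 6 h after seeding and left 18 h at 37 C before a 30 min ONE-Glo step and luminescence reading.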

[13] = qHTS RealTime-Glo MT Cell Viability Assay in HepG2 cells - 24 hour (AID 1224867); also: nearly all actives have a fitted effect of over 50% in size
Outline: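 Viability was tracked continuously by NanoLuc luminescence from prosubstrate reduced by living HepG2 cells, at successive time points over 40 h of compound exposure. Cells with reagent were preincubated 5 h at 37 °C before compound addition.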

[14] = qHTS RealTime-Glo MT Cell Viability Assay in HEK293 cells - 32 hour (AID 1224868); also: top concentration of the series differs between compounds; nearly all actives have a fitted effect of over 50% in size
Outline: (§1)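 Viability tracked continuously by luminescence as live cells reduce a prosubstrate for NanoLuc; HEK293 cells preincubated 5 h, compound-treated at 37 C, and read at 0, 8, 16, 24, 32 and 40 h.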

[15] = qHTS RealTime-Glo MT Cell Viability Assay in HepG2 cells - 40 hour (AID 1224870); also: nearly all actives have a fitted effect of over 50% in size
Outline: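 Real-time viability: cells seeded at 600 per well together with NanoLuc and cell-permeant prosubstrate, compounds added after 5 h incubation. Luminescence tracked at 0, 8, 16, 24, 32 and 40 h of exposure.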

[16] = A CellTox Green Cytotoxicity Assay to monitor cytotoxicity in HEK293 cells - 40 hour (AID 1224871); also: nearly all actives have a fitted effect of over 45% in size
Outline: (§2)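 Fluorescence intensity, read at 0, 8, 16, 24, 32 and 40 h of compound treatment, reflected dye binding to DNA of dead HEK293 cells; compounds (23 nL, DMSO) were added 5 h after plating cells with reagent.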

[17] = qHTS RealTime-Glo MT Cell Viability Assay in HEK293 cells - 16 hour (AID 1224872)
Outline: as §1

[18] = A CellTox Green Cytotoxicity Assay to monitor cytotoxicity in HEK293 cells - 0 hour (AID 1224869); also: nearly all actives have a fitted effect of over 50% in size
Outline: as §2

[19] = qHTS assay to identify small molecule agonists of the hypoxia (HIF-1) signaling pathway - cell viability counter screen (AID 1224844; calls by dose curve; also: nearly all actives have a fitted effect of over 50% in size)
Outline: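 Cells (HRE-bla ME-180, 2,000 per well) sat 5 hrs at 37C, got compound for 17 hrs, were read for CCF4-AM FRET, and were finally lysed with CellTiter-Glo for a 30 min room-temperature luminescence read.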

Sequence of Nuclear receptor subfamily 1 group I member 3 (Homo sapiens) (Q14994 whole entry, looked up): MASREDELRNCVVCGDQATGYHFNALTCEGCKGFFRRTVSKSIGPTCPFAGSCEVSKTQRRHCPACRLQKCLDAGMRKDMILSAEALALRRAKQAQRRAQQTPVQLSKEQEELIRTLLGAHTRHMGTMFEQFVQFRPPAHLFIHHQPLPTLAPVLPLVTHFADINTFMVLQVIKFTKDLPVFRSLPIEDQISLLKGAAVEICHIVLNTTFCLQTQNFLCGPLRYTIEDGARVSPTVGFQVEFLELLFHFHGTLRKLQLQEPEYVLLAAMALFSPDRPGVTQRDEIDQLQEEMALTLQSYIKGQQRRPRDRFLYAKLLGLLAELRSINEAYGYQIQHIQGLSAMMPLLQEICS
Sequence of Thyrotropin receptor (Homo sapiens) (P16473 whole entry, looked up): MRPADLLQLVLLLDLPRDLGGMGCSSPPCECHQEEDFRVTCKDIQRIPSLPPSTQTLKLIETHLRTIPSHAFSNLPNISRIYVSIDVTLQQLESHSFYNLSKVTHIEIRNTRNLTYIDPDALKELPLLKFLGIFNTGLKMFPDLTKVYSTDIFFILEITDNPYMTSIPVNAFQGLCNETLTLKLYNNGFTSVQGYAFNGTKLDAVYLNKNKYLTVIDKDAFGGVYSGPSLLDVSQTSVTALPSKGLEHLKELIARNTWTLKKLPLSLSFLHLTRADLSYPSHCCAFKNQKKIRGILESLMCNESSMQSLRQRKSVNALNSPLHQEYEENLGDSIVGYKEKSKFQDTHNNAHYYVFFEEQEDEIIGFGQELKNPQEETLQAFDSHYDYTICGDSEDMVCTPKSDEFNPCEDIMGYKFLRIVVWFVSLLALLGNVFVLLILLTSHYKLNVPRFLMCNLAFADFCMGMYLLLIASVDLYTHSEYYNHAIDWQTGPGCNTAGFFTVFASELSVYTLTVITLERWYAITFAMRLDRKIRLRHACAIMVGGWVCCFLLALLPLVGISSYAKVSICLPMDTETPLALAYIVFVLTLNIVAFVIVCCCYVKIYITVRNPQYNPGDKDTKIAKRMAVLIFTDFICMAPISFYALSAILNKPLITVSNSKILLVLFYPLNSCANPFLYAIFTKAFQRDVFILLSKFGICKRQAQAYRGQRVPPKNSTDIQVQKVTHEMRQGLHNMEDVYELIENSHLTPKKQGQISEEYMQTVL

Compound | Potency [1] | Potency [2] | Potency [3] | Potency [4] | Potency [5] | Potency [6] | Potency [7] | Potency [8] | Potency [9] | Potency [10] | Potency [11] | activity change, positive = activation [12] | Potency [13] | Potency [14] | Potency [15] | Potency [16] | Potency [17] | Potency [18] | Potency [19]
CNc1ccc([N+](=O)[O-])cc1 | 48.7 µM (active) | inactive | inactive | 48.7 µM (active) | inactive | inactive | inactive | inactive | inactive | inactive | inactive | 0.163% | inactive | inactive | inactive | inactive | inactive |  | 
CCCCCC/C=C\CCCCCCCC(=O)O | inactive | inactive | inactive | inactive |  |  | inactive | inactive |  | inactive |  |  | inactive | inactive | inactive | inactive | inactive | inactive | 
CCCCCC(C)OC(=O)COc1ccc(Cl)c2cccnc12 (stereo not drawn) | inactive | inactive | inactive | inactive |  |  |  | inactive | inactive |  |  |  | inactive | inactive | inactive |  |  | inactive | inactive
Fc1ccc(C(c2ccc(F)cc2)N2CCNCC2)cc1 | inactive | inactive | inactive | inactive |  |  | inactive | inactive |  | inactive |  |  |  |  | inactive | inactive | inactive | inactive | inactive
